Among all 300,000 compounds or so, about 480 (0.16%) were called active. Only a sample is shown. Entries with a potency or affinity are not part of this list. A number with no mark means an inactive call.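 The calls were made as follows: active = inhibition over 29.93%, a cutoff 3 SD above the screen mean, later confirmed by dose response; inconclusive = inhibition over 29.93% but no dose response follow-up; inactive = inhibition at most 29.93% or unconfirmed.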

A short description of the assay: inhibitors of PhoP regulon expression, primary screen, Salmonella Typhimurium, GFP reporter (AID 1863).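 Also: 0% = low Mg2+ inducing control and 100% = high Mg2+ repressing control.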 The settings on record: S. Typhimurium PhoP-regulated promoter GFP reporter, 4 h; at 50 µM; active compounds read high.
As a reminder, the inhibition is the drop in the measured response relative to a control, in per cent. In the case of `COc1ccc2c(CC(=O)Nc3ccc(OC)c(S(=O)(=O)N4CCOCC4)c3)coc2c1`, the inhibition was 4.59%.

Consider `O=C(NCC(O)COc1ccc([N+](=O)[O-])cc1)c1ccccc1` (stereo not given), for which the inhibition was -9.65%. For the compound `Cc1ccc(CNCCC2=CCCCC2)cc1`, the inhibition is -46.6%. Take `Clc1ccc(CNCCC2=CCCCC2)cc1`: the inhibition is 18.9%.

As for `O=C(NC1CC1)c1c[nH]c2ccc(S(=O)(=O)Nc3cccc(C(F)(F)F)c3)cc2c1=O`, the inhibition was 14.8%.

With `C=CCNC(=O)c1cn(CC)c2cc(N3CCN(C(=O)c4ccco4)CC3)c(F)cc2c1=O`, the inhibition was 5.05%. Regarding `CCn1cc(C(=O)NCc2ccccc2)c(=O)c2cc(F)c(N3CCN(C(=O)c4ccco4)CC3)cc21`, the inhibition is 6.24%.

On to `CCn1cc(C(=O)O)c(=O)c2cc(F)c(N3CCN(C(=S)NC(=O)c4ccccc4Br)CC3)cc21`, for which the inhibition is 8.64%. On to `CCn1cc(C(=O)NCCc2ccccc2)c(=O)c2cc(F)c(N3CCN(C)CC3)cc21`, for which the inhibition is -0.827%. Regarding `CCC(CO)NC(=O)c1ccccc1C(F)(F)F` (stereo not given), the inhibition was 2.52%. On to `O=C(O)C1C2CCC(O2)C1C(=O)Nc1ccccc1Br` (stereo not given), for which the inhibition is -9.38%. Under `COC(=O)c1ccccc1NC(=O)C1CCN(C(=O)Cc2ccccc2)CC1` stands 3.37%; under `CCOC(=O)COc1c(Br)cc(/C=C2\SC(=O)N(CC(=O)N3CCCC3)C2=O)cc1OC`, 5.47%; under `COc1ccc(N(C(=O)CNC(=O)c2cccs2)C(C(=O)NC2CCCC2)c2ccncc2)cc1` (stereo not given), -0.95%. Consider `Cc1nc2nc3c(cn2n1)C(=O)CC(C)(C)C3`, for which the inhibition is -6.32%. Turning to `CC(C)n1c(SCC(=O)NC2CC2)nnc1-c1ccco1`, the inhibition was 3.76%. As for `CCOC(=O)CSc1nc2c(c(=O)n1-c1ccc(OCC)cc1)SCC2`, the inhibition was -4.68%. For `Cc1ccc(C(=O)c2no[n+]([O-])c2C(=O)c2ccc(C)cc2)cc1` the value was -26.5%; for `COc1ccc(C(=O)c2no[n+]([O-])c2C(=O)c2ccc(OC)cc2)cc1`, -73.5%. In the case of `Cc1ccc(S(=O)(=O)NN2C(=O)c3ccccc3NC2c2ccccc2O)cc1` (stereo not given), the inhibition was 2.27%. In the case of `Cc1onc(-c2ccccc2)c1C(=O)NC(=S)NNC(=O)c1ccccc1O`, the inhibition was 18.4%. With `Cc1onc(-c2ccccc2)c1C(=O)NC(=S)NNC(=O)c1ccc(O)cc1`, the inhibition is -7.99%. For `CC(C)[C@@H](COc1ccccc1)N1CCN(Cc2ccccc2)CCC1=O` the value was 11.4%; for `Cc1ccc(N(CC(=O)NC2CCCCC2)C(=O)CNC(=O)c2cccs2)cc1`, 5.02%.

For `CNC[C@H](CC1CCCCC1)NC[C@H](CO)NCCc1cccc(C(F)(F)F)c1`, the inhibition is 13%. As to `CNC[C@H](CC1CCCCC1)NC[C@H](CO)NCC1(c2ccccc2)CC1`, the inhibition is 5.82%. As for `Cc1ccccc1NC(=O)NC1(C(=O)NCc2ccco2)CCCCC1`, the inhibition was -5.56%. For `Cc1cccc(NC(=O)CSc2nnc(-c3ccncc3)n2CC2CCCO2)c1` (stereo not given), the inhibition is 0.37%. With `Clc1ccc2[nH]c3c(NCCN4CCOCC4)ncnc3c2c1`, the inhibition was -2.52%.

Turning to `Clc1ccc2[nH]c3c(NCC4CCCO4)ncnc3c2c1` (stereo not given), the inhibition is 17.8%. For `COc1ccc(NC(=O)CSc2cc(C(=O)c3nccn3C)c3ccccc3n2)cc1` the value was 3.48%; for `CCOc1ccc(NC(=O)c2cc(Cl)nc3ccccc23)cc1`, 1.03%. For `C=CCNc1nc(Nc2ccccc2F)nc(OCC)n1`, the inhibition is -4.99%.

Take `Cc1ccc(-c2nc(NCc3ccco3)c3ccccc3n2)cc1`: the inhibition was 23.9%.

Take `Oc1ccccc1Nc1nc(NCc2ccccc2)c2ccccc2n1`: the inhibition is -0.55%. On to `COc1ccccc1Nc1nc(NCc2ccco2)c2ccccc2n1`, for which the inhibition is 48%. For `Cc1ccccc1Nc1nc(NCc2ccco2)c2ccccc2n1` the value was 25.6%; for `Fc1ccccc1-c1nc(NCc2ccco2)c2ccccc2n1`, -13.7%; for `OCCNc1nc(NCc2ccccc2)c2ccccc2n1`, 3.19%. On to `CCc1noc(C)c1C(=O)Nc1ncc(C)s1`, for which the inhibition was 2.49%. Under `CCC(Oc1ccccc1)C(=O)Nc1nc2ccccc2[nH]1` (stereo not given) stands -3.54%. On to `Cc1ccc2cc(C(c3nnnn3C3CCCC3)N(Cc3ccco3)Cc3cccs3)c(=O)[nH]c2c1` (stereo not given), for which the inhibition is -2.55%. As to `CN1CCc2c(sc3nc(NCCO)n(-c4cccc(Cl)c4)c(=O)c23)C1`, the inhibition is -3.53%.

For the compound `CC(Oc1ccccc1)C(=O)N=C1SC2CS(=O)(=O)CC2N1c1ccc(F)cc1` (stereo not given), the inhibition was -3.91%. Take `O=S(=O)(Nc1nc2ccccc2nc1NCC1CCCO1)c1ccc(F)cc1` (stereo not given): the inhibition was 6.59%. Consider `Cc1cc2ncn(/N=C/c3ccc([N+](=O)[O-])s3)c2cc1C`, for which the inhibition was -6.99%.

`Cc1cccc(C)c1NC(=O)CNCC(=O)Nc1c(C)cccc1C`: the inhibition is 0.56%. As for `O=C(O)c1cccc(NC(=O)c2ccc3c(c2)C(=O)N(CC2CCCO2)C3=O)c1` (stereo not given), the inhibition is -1.15%. For `O=C(CSc1nc2ccccc2s1)N/N=C/c1ccccc1C(=O)O` the value was -5.31%; for `Cc1ccc(C)c(NC(=O)CCC(=O)N/N=C/c2cc([N+](=O)[O-])ccc2O)c1`, 8.86%; for `O=C(CSc1ccccn1)N/N=C/c1cccc([N+](=O)[O-])c1`, 0.8%.

As to `O=C(CSc1nc2ccccc2s1)NCc1cc([N+](=O)[O-])ccc1O`, the inhibition is -4.94%. In the case of `O=[N+]([O-])c1cccc(/C=N/Nc2ccccn2)c1`, the inhibition is -2.55%.

`Cc1cc(Cl)ccc1NC(=O)CCC(=O)N/N=C/c1cc([N+](=O)[O-])ccc1O`: the inhibition was 12.1%. For `O=[N+]([O-])c1ccc(/C=N/Nc2ccccn2)cc1` the value was 4.65%; for `COc1cc([N+](=O)[O-])cc(/C=N/NC(=O)CSc2ccccn2)c1O`, 24.8%.

Regarding `O=C1CCc2cc(NS(=O)(=O)c3ccccc3)cc3c2N1CCC3`, the inhibition is 3.44%. In the case of `CCOC(=O)C1(Cc2ccc(Cl)cc2)CCN(C2CCC2)CC1`, the inhibition is -6.48%. As for `CC(C)c1nc(SCC(=O)Nc2cccc(S(N)(=O)=O)c2)n[nH]1`, the inhibition is -17.9%. For `COc1ccc(CC(=O)Nc2nc(-c3ccccc3)c(C(C)=O)s2)cc1OC` the value was 5.08%; for `COc1ccc(S(=O)(=O)N2CCC(C(=O)NCCCc3ccccc3)CC2)cc1`, -11.5%; for `NC(N)=NC(=S)Nc1ccc(Cl)cc1`, -3.56%. For the compound `CC(C)N=C(N)N=C(N)Nc1ccc(Cl)cc1`, the inhibition is -0.65%. Take `O=C(NCc1ccccc1)c1cncc(Br)c1`: the inhibition was 3.01%. For `CC1CCC2(CC1)NC(=O)N(CC(=O)c1cn(CCC#N)c3ccccc13)C2=O` (stereo not given) the value was -10.8%; for `Cc1cc(C)n2nc(C(=O)OCC(=O)c3c[nH]c4ccccc34)nc2n1`, 10.2%. For `COc1ccc(CNC(=O)CSc2nnc(NC(=O)C3CC3)s2)cc1` the value was -0.4%. Consider `Oc1ccccc1/C=N/Nc1nccnc1Cl`, for which the inhibition was 25.1%. Regarding `Oc1c(Cl)cc(Cl)cc1/C=N/Nc1ncc(Br)cn1`, the inhibition was 6.58%.

Take `Oc1ccc(/C=N/Nc2nccnc2Cl)cc1`: the inhibition was 5.13%. `Oc1ccccc1/C=N/Nc1ncc(Br)cn1`: the inhibition is -2.93%. Turning to `Cc1ccccc1-n1c(SCC(=O)N/N=C/c2sccc2C)nc2ccccc2c1=O`, the inhibition is -15.1%. For the compound `Cc1nn2c(-c3ccc(S(=O)(=O)N4CCN(C)CC4)o3)nnc2c2ccccc12`, the inhibition is 1.51%. Under `Cc1cc2c(cc(C(=O)NCc3cccnc3)n2Cc2ccc(Cl)cc2)o1` stands 13%; under `COc1ccc(N2CCOCC2)c(NC(=O)c2cccnc2)c1`, 0.01%; under `CCN(Cc1cn2cccnc2n1)C1CCCCC1`, -4.78%. As for `Cc1nc2ccc(Cl)cc2nc1C`, the inhibition is -3.83%.

As for `Cc1nc(N)nc(Cl)c1Cc1ccc(Cl)cc1`, the inhibition is 2.03%. For `O=[N+]([O-])c1cc2c(cc1CN1CCN(c3ccc(F)cc3)CC1)OCO2` the value was -3.23%. Under `CCOc1ccc(-c2nc(S(=O)(=O)c3ccccc3)c(NC)o2)cc1` stands -1.53%; under `COCCCNC(=O)CCCN1C(=O)c2cccnc2Sc2ccccc21`, -9.37%. For `COc1ccc(N2CCN(c3nc4c(C)cccn4c(=O)c3/C=C(\C#N)C(N)=O)CC2)cc1` the value was 0.07%; for `COc1cc(Cl)ccc1OCc1cc(C(=O)N2CCC(N(C)C)C2)no1` (stereo not given), 4.49%. Take `O=[N+]([O-])c1cc(CN2CCN(c3ccccc3)CC2)c(O)c2ncccc12`: the inhibition is 14%. As to `Oc1c(CN2CCCCC2)cc(Br)c2cccnc12`, the inhibition is -2.58%.

As for `COCc1cc(CN2CCCC2)c(O)c2ncccc12`, the inhibition is 0.6%. As for `CN1CCN(Cc2cc(COCc3ccccc3)c3cccnc3c2O)CC1`, the inhibition is 21%. Regarding `O=C(Oc1c(CN2CCOCC2)cc(Cl)c2cccnc12)c1ccccc1Cl`, the inhibition is 13.4%. Under `O=[N+]([O-])c1cccc2c(N3CCOCC3)ccnc12` stands -2.73%; under `O=C(COC(=O)c1cc[n+]([O-])cc1)Nc1c(Cl)cccc1C(F)(F)F`, 0.58%; under `Cc1occc1-c1nnc(SCCNCCO)o1`, -0.93%.

On to `CCn1ccnc1[C@@H]1C[C@H]2CN(Cc3cccc(Cl)c3)C(=O)[C@]23CCCN13`, for which the inhibition was 3.68%. For the compound `CCN1C(=O)CSc2ccc(C(=O)NCc3ccc(OC)cc3)cc21`, the inhibition is -1.69%. Consider `COc1ccc(S(=O)(=O)NN=C2CCCC2)cc1`, for which the inhibition is 1.9%. As for `O=C(c1oc(=O)c2ccccc2c1-c1ccccc1)N1CCC(O)CC1`, the inhibition is 18.1%.

Source of the values: PubChem BioAssay AID1863 (Southern Research Specialized Biocontainment Screening …, 2009).
